Screening results deposited in PubChem BioAssay by Broad Institute.
MITF TRPM1 HTS: activators of MITF-driven TRPM1 promoter reporter, primary screen, cell-based, SK-MEL-5, luciferase, single point. SK-MEL-5 TRPM1-promoter luciferase, 24 h; % of positive control, neutral wells = 0. activation, % at 12.5 µM. 0.75% of 300,000 active. AID 588334, 2011;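 active = mean activation of at least 80% with every replicate also reaching 80%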
TRPM1 prom inh: inhibitors of MITF-dependent TRPM1 promoter reporter, primary screen, cell-based, SK-MEL-5, single point, luciferase; SK-MEL-5 TRPM1 promoter luciferase, 24 h; inhibition, % at 12.5 µM; 0.83% of 330,000 active; AID 488899, 2010;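 active = mean inhibition across replicates of 60% or more, whatever share of single replicates reaches that level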
PAX8 inh HTS: inhibitors of PAX8-driven TPO luciferase reporter, primary screen, RMG-I cells, single concentration | inhibition, % at 12.6 µM | 1.2% of 360,000 active | SteadyGlo, 24 h;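 active = mean replicate inhibition at least 60% with every replicate also reaching 60%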;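 note: luciferase light reporting Pax8 driven TPO promoter activity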
Wnt act: Wnt/beta-catenin pathway activators, primary screen, cell-based, plate reader, single point; 1.2% of 300,000 active; AID 743398, 2014; activation, % at 9.35 µM; Wnt/beta-catenin reporter cell assay, activator; in the data active = activation above about 30%, passing the limit was not always enough
EWS-Fli inh: EWS/Fli-driven NR0B1 reporter inhibitors, primary screen, A673 cells, NR0B1 luciferase, luminescence, MLPCN library; inhibition, % at 12.6 µM; viability-normalised; AID 651661, 2012; 0.67% of 350,000 active;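 active = mean inhibition of at least 50% after viability correction, with every replicate also passing that limit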;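 note: firefly luciferase signal divided by Alamar Blue viability fluorescence both relative to DMSO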
esBAF inh: Bmi1 luciferase reporter increase in mESCs, primary screen, esBAF inhibitor project, mouse ES cells, Bmi1 luciferase knock-in, single point | 2% of 350,000 active | 24 h; 100% = twice the neutral-well signal | reporter increase, % at 12.5 µM; in the data active = activation above about 40%;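 note: a rise in the Bmi1 reporter signal indicates esBAF inhibition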
Hits are given with their value; 0 = inactive; ? = inconclusive; - = no result shown. In the library only some 4% were active in any assay of this set; here they are far more common.

SMILES	MITF TRPM1 HTS	TRPM1 prom inh	PAX8 inh HTS	Wnt act	EWS-Fli inh	esBAF inh
CC(C)(C)c1ccc(C(=O)N/N=C/c2cccc(Cl)c2)cc1	-	0	0	?	-	54
CC(C)Cc1cc(C(=O)Nc2cccc(O)c2)no1	0	0	0	0	0	0
O=C(O)COn1c(-c2ccccc2)nc2ccc(Cl)cc21	0	0	0	0	0	-
CCOc1ccc(N=C(C)C2=C(O)c3ccccc3C2=O)cc1	-	0	0	38.9	0	-
Brc1ccc(OCCCOc2cccc3cccnc23)cc1	-	0	0	0	0	72
Cc1ccc(OCc2cc(C(=O)NCC(C)(C)N3CCOCC3)no2)cc1C	121.2	0	-	46.6	0	-
C[C@H]1CCCCO[C@@H](CN(C)C(=O)Nc2ccc3c(c2)OCO3)[C@@H](C)CN([C@@H](C)CO)C(=O)c2cc(NS(=O)(=O)c3cccs3)ccc2O1	-	-	0	-	0	0
Cn1c(=O)n(CCOc2ccccc2Cl)c2ccccc21	0	0	-	0	-	78.1
COc1ccccc1CNC(=O)C(C)Sc1ccsc1[N+](=O)[O-] (stereo not drawn)	0	0	0	0	0	-
C[C@@H]1CCCCO[C@H](CN(C)CC2CC2)[C@H](C)CN([C@@H](C)CO)C(=O)c2cc(NS(=O)(=O)c3ccc(Cl)cc3)ccc2O1	-	-	0	-	0	0
COc1ccc2c3c([nH]c2c1)[C@H](CO)N(C(=O)Nc1ccc(F)cc1)CC31CN(Cc2cc(-c3ccccc3)on2)C1	-	-	0	-	0	-
COc1cccc(-c2cc(C(=O)N3CCCCCC3)no2)c1	-	-	0	41	0	0
O=C(CC(=O)c1cc(Cl)ccc1O)c1ccccc1	0	0	-	0	0	49
CCNc1nc(Oc2ccc(C(=O)OC)cc2)nc(N(C)C)n1	0	0	-	-	-	0
CC(=O)Nc1cccc(-c2csc(Nc3cc(C)ccn3)n2)c1	0	0	-	0	-	48
CCCCN(CCCC)Cc1ccc(C(=O)NN)o1	0	0	0	54.8	0	0
C[C@H]1CN([C@@H](C)CO)C(=O)Cc2cc(NC(=O)c3ccncc3)ccc2O[C@@H]1CN(C)Cc1ccc2c(c1)OCO2	-	-	0	-	0	0
c1ccc2sc(Nc3nc4cc5c(cc4s3)OCO5)nc2c1	0	0	0	-	-	69
COc1ccc2cc(C(=O)NCCc3ccccc3)[nH]c2c1	?	0	0	0	0	43
COc1ccc(NC(=O)C2Cc3c(-c4cccc(C(N)=O)c4)ccnc3O2)cn1 (stereo not drawn)	-	-	0	0	0	0
O=C1C=C(Nc2ccc(F)cc2)c2ccccc2C1=O	0	96.5	0	0	0	0
Cc1sc2ncnc(SCC(=O)c3cccs3)c2c1C	0	0	0	38.1	-	60.4
Cc1noc(C)c1NC(=O)Nc1ccc2c(c1)C(=O)N([C@@H](C)CO)C[C@H](C)[C@@H](CN(C)C(=O)Nc1cccc3ccccc13)OCCCC[C@@H](C)O2	-	-	0	-	0	0
Cn1ccnc1SCC(=O)c1ccc2ccccc2c1	88	0	0	50	0	-
CCN1/C(=C/c2ccc3cc(C)ccc3[n+]2CC)Sc2cc(C)c(C)cc21	0	69	88	0	73	0
SMILES	MITF TRPM1 HTS	TRPM1 prom inh	PAX8 inh HTS	Wnt act	EWS-Fli inh	esBAF inh
Fc1ccc2nc(Nc3nc4cc5c(cc4s3)OCO5)sc2c1	0	0	0	-	-	-
CS(=O)(=O)NN1C(=O)c2ccccc2NC1c1cc2ccccc2nc1Cl (stereo not drawn)	0	0	0	52	0	89
C/C=C/c1ccc([C@H]2[C@@H](CO)N(C(=O)CC)C23CN(C(=O)c2ccccc2)C3)cc1	-	-	0	-	0	-
CCn1cc(S(=O)(=O)CC(=O)Nc2ccc3c(c2)OCO3)c2ccccc21	-	-	0	35	0	0
CN(C)CC1CC/C(=C\c2ccc(O)cc2)C1=O (stereo not drawn)	0	-	0	0	0	-
Cc1cc(NC(=O)COC(=O)c2cccc(S(=O)(=O)N3CCOCC3)c2)no1	-	0	-	0	-	0
O=C(N/N=C/c1cccc(F)c1)c1csc2c1CCCC2	142	0	-	-	-	50
[O-]/[N+](=C\C=C\c1ccccc1)c1ccccc1	94	0	0	0	0	0
O=C(Nc1ccc(F)cc1F)c1csc(-c2cccs2)n1	0	0	0	34.5	0	-
CC(C)(C)c1ccc(C(=O)NCCOc2ccccc2F)cc1	0	0	0	0	74.9	0
CC(C)NC(=O)N1CC2(C1)[C@@H](c1ccccc1)[C@@H](CO)N2C(=O)C1CCCCC1	-	-	0	-	0	-
CC(C)NC(=O)N(C)C[C@H]1Oc2ccc(NC(=O)Nc3ccc(F)cc3)cc2C(=O)N([C@@H](C)CO)C[C@@H]1C	-	-	0	-	0	0
CCOC(=O)c1ccccc1N/C=C/C(=O)c1ccccc1	0	0	0	54	-	0
Cc1ccc(O)c(N/C=C/C(=O)c2ccc(F)cc2)c1	0	0	0	0	0	63
Cc1ccc(S(=O)(=O)N2C[C@H](O)COC[C@H]3O[C@@H](CC(=O)N[C@@H]4CCN(Cc5ccccc5)C4)CC[C@@H]32)cc1	-	-	0	-	0	0
O=C(CNC(=O)OCc1ccccc1)NC1CCCCCC1	0	0	0	0	0	0
O=C(CSc1nnnn1-c1ccc(Cl)cc1)NC(=O)Nc1ccc2c(c1)OCCO2	0	0	-	38	-	56
Cc1nnc(NC(=O)c2ccc3ccccc3c2)s1	91.8	0	0	40.3	-	-
CN(C)CCCNC(=O)C[C@@H]1CC[C@@H](NC(=O)Cc2cccnc2)[C@H](CO)O1	-	-	0	-	0	0
O=C(CNC(=O)c1ccc(F)cc1)c1ccc(Cl)cc1	0	0	0	0	-	53
CNC(=O)C[C@H]1CC[C@H]2[C@@H](COc3ccc(NC(=O)c4cc(C)on4)cc3C(=O)N2C)O1	-	-	0	-	0	0
O=C(CSc1ccccc1)Nc1ccc2c(c1)OCO2	89	0	0	0	0	44
CCNC(=O)Nc1ccc2c(c1)C(=O)N(C)[C@H]1CC[C@@H](CC(=O)NCc3ccccc3F)O[C@@H]1CO2	-	-	0	-	0	0
CC(C)NC(=O)N[C@@H]1CC[C@H](CCNS(=O)(=O)Cc2ccccc2)O[C@@H]1CO	-	-	0	-	0	0
CCN1CCN(c2ccc(S(=O)(=O)N3CCCCC3)cc2NC(=O)/C=C/c2ccc(F)cc2)CC1	0	0	0	0	0	0
Cc1ccc(S(=O)(=O)/C(=C/Cl)NC(=O)c2ccccc2)cc1	0	0	94	-	-	-
CN(C)C(=O)c1ccc(-c2ccc([C@@H]3[C@@H](CO)N4CCCCN(C(=O)C5CCCC5)C[C@H]34)cc2)cc1	-	-	0	-	0	-
Cc1ccc(CCC(=O)Nc2ccccc2F)s1	0	0	0	62	0	0
O=C1C(C2=NC(c3ccccn3)C3C(=O)N(c4ccc(OC(F)(F)F)cc4)C(=O)C23)=C(O)c2ccccc21 (stereo not drawn)	-	75.0	0	0	0	-
